# Laboratory results published in PubChem BioAssay (EPA / NIEHS).
# Calls of active or inactive are those of the source. The calls were made as follows: active = hit-call score of the fitted dose curve at least 0.9, where 1 is the maximum; inactive = score below 0.9.
# Experiment: APR_HepG2_StressKinase_1hr: Apredica 1-hour HepG2 Assay for Stress Kinase (AID 2282906)
# Details: HepG2 stress kinase (phospho-c-Jun) imaging, actives raise or lower the signal
# Experimental: APR_HepG2_1hr is a cell-based, multiplexed-readout assay that uses HepG2, a human liver cell line, with measurements taken at 1 hour after chemical dosing in a 384-well plate.APR_HepG2_StressKinase_1hr is one of 10 assay component(s) measured or calculated from the APR_HepG2_1hr assay. It is designed to make measurements of enzyme activity, a form of enzyme reporter, as detected with fluorescence intensity signals by HCS Fluorescent Imaging technology.Data from the assay component APR_HepG2_StressKinase_1hr was analyzed into 1 assay endpoint. This assay endpoint, APR_HepG2_StressKinase_1hr, was analyzed with bidirectional fitting relative to DMSO as the negative control and baseline of activity. Using a type of enzyme reporter, measures of protein for gain or loss-of-signal activity can be used to understand the signaling at the pathway-level as they relate to the gene . Furthermore, this assay endpoint can be referred to as a primary readout, because this assay has produced multiple assay endpoints where this one serves a signaling function. To generalize the intended target to other relatable targets, this assay endpoint is annotated to the cell cycle intended target family, where the subfamily is stress response.
# Cells were treated with dimethyl sulfoxide (DMSO) as a solvent control at a final concentration of 0.5% v/v or with compounds in DMSO with a resulting final DMSO concentration of 0.5% v/v. Compound treatment was done at concentrations of 0.39, 0.78, 1.56, 3.12, 6.24, 12.5, 25, 50, 100, and 200 uM in duplicate on each plate. Cells were treated with compounds for 1, 24, or 72 hr. Carbonyl […] m-chloro-phenylhydrazone (CCCP) and taxol were used as positive controls for mitochondrial function and cytoskeletal stability, respectively; DMSO served as the negative control for this experiment. Cells were fixed by the direct addition of 50 uL formaldehyde in Hank's Balanced Salt Solution (HBSS) to a final concentration of 3.7%. After incubation in the fixation medium for 30 min at room temperature (293-298 K), cells were rinsed twice with HBSS and treated with cell permeabilization buffer (16 uL of 0.5% Triton X-100) for 10 min at room temperature (293-298 K) before labeling. For mitochondrial membrane potential and mitochondrial measurements, pre-fixed cells were incubated with 50 uL of MitoTracker Red CMXRos (Invitrogen) at a concentration of 250 nM for 30 min before fixation. In the remaining cases, post-fixed cells were labeled by incubation with a multiplexed mixture of primary antibodies in HBSS for 60 min at room temperature (293-298 K) to detect immunoreactivity of c-Jun (1:500), phospho-histone H3 (1:100), phospho-histone H2A.x (1:200), p53 (1:400), alpha-tubulin (1:200) and Hoechst 33342 (2 ug/mL). Cells were labeled for multiplexed imaging on two separate plates: a) Hoechst 33342, MitoTracker Red, phospho-histone H3, and alpha-tubulin, and b) Hoechst 33342, phospho-histone H2A.x, and c-Jun. A final rinse with HBSS (50 uL) was performed before analysis. The primary and secondary antibodies for the proteins were phospho-histone H3 (rabbit anti-phospho-histone H3 and FITC-donkey anti-rabbit IgG), phospho-histone H2A.x (mouse anti-phospho-histone H2A.x and FITC-donkey anti-mouse IgG), c-Jun (rabbit anti-phospho-c-Jun and Cy3-donkey anti-rabbit IgG), p53 (sheep anti-p53 and Cy5-donkey anti-sheep IgG), alpha-tubulin (mouse anti-alpha-tubulin and Cy5-donkey anti-mouse IgG). These antibodies are available as the CellCiphr HepG2 assay kit (Millipore).Digital images of each well were captured using a Cellomics ArrayScan VTI (Thermo Scientific Cellomics) (0.8 NA objective, 0.63x optical coupler, and XF-93 filter set) at 20x magnification. The images were acquired using the autofocus feature of the ArrayScan instrument, which entails the following steps. First, the camera focuses on channel 1 (Hoechst 33342), where nuclei are identified. Second, a Z offset of 1 um is used for capturing mitochondria (MitoTracker Red). […]
Structure (SMILES),outcome,AC50
O=[N+]([O-])/N=C1\NCCN1Cc1ccc(Cl)nc1,inactive,
O=S1OCC2C(CO1)C1(Cl)C(Cl)=C(Cl)C2(Cl)C1(Cl)Cl (stereo not given),,94.4 µM (active)
CCC(C)(C)C(=O)OC1=C(c2ccc(Cl)cc2Cl)C(=O)OC12CCCCC2,inactive,
Oc1ccc(Cl)cc1Cc1ccccc1,,77.4 µM (active)
Oc1cc(Cl)ccc1Oc1ccc(Cl)cc1Cl,inactive,
CCCN(CCC)c1c([N+](=O)[O-])cc(C(F)(F)F)cc1[N+](=O)[O-],inactive,
O=C1c2ccccc2C(=O)N1SC(Cl)(Cl)Cl,inactive,
[2H]C1([2H])[n+]2ccccc2-c2cccc[n+]2C1([2H])[2H],inactive,
COP(=S)(OC)Oc1ccc(SC)c(C)c1,inactive,
CNC(=O)Oc1cccc(N=CN(C)C)c1,inactive,
O=C(O)CCCOc1ccc(Cl)cc1Cl,inactive,
O=C(NC(=O)c1c(F)cccc1F)Nc1ccc(OC(F)(F)C(F)OC(F)(F)F)c(Cl)c1 (stereo not given),inactive,
COC(=O)c1ccccc1CS(=O)(=O)NC(=O)Nc1nc(OC)cc(OC)n1,inactive,
CC1(C)C(C=C(Cl)Cl)C1C(=O)OC(C#N)c1ccc(F)c(Oc2ccccc2)c1 (stereo not given),inactive,
O=C(O)C(F)(F)C(F)(F)C(F)(F)C(F)(F)C(F)(F)C(F)(F)C(F)(F)F,inactive,
Cc1[nH]c(=O)n(C(C)(C)C)c(=O)c1Cl,inactive,
Cc1cc(C)nc(NC(=O)NS(=O)(=O)c2ccccc2C(=O)OC2COC2)n1,inactive,
CC(C)(C)C(O)C(Oc1ccc(Cl)cc1)n1cncn1 (stereo not given),inactive,
CNC(=O)Oc1ccccc1OC(C)C,inactive,
CNC(=O)/C=C(\C)OP(=O)(OC)OC,inactive,

Structure (SMILES),outcome,AC50
COc1nn(CSP(=S)(OC)OC)c(=O)s1,inactive,
COc1cc(OC)nc(NC(=O)NS(=O)(=O)c2cc(NC=O)ccc2C(=O)N(C)C)n1,inactive,
CCOCN(C(=O)CCl)c1c(C)cccc1CC,inactive,
O=S(=O)(O)C(F)(F)C(F)(F)C(F)(F)C(F)(F)C(F)(F)C(F)(F)C(F)(F)C(F)(F)F,inactive,
Clc1ccccc1-c1nnc(-c2ccccc2Cl)nn1,inactive,
O=C(O)COc1ccc(Cl)cc1Cl,inactive,
CC[C@H](C)[C@H]1O[C@]2(C=C[C@@H]1C)C[C@@H]1C[C@@H](C/C=C(\C)[C@@H](O[C@H]3C[C@H](OC)[C@@H](O[C@H]4C[C@H](OC)[C@@H](O)[C@H](C)O4)[C@H](C)O3)[C@@H](C)/C=C/C=C3\CO[C@@H]4[C@H](O)C(C)=C[C@@H](C(=O)O1)[C@]34O)O2 (tested in a mixture with another compound),,22.3 µM (active)
CNC(=O)CSP(=S)(OC)OC,inactive,
C[C@H]1[C@H](c2ccc(Cl)cc2)SC(=O)N1C(=O)NC1CCCCC1,inactive,
CCOC1Oc2ccc(OS(C)(=O)=O)cc2C1(C)C (stereo not given),inactive,
COC(=O)c1ccccc1S(=O)(=O)NC(=O)Nc1nc(C)nc(OC)n1,inactive,
COC(=O)c1ccccc1S(=O)(=O)NC(=O)N(C)c1nc(C)nc(OC)n1,inactive,
CCC(C)(NC(=O)c1cc(Cl)c(C)c(Cl)c1)C(=O)CCl (stereo not given),,37 µM (active)
CC(C)N(C(=O)COc1nnc(C(F)(F)F)s1)c1ccc(F)cc1,inactive,
CCOc1nc(NC)nc(NC(=O)NS(=O)(=O)c2ccccc2C(=O)OC)n1,inactive,
CCN(CC)C(=O)SCc1ccc(Cl)cc1,inactive,
CCCN(CCOc1c(Cl)cc(Cl)cc1Cl)C(=O)n1ccnc1,inactive,
CN1CSC(=S)N(C)C1,,40.9 µM (active)
N#CN,inactive,
CCC(C)Nc1c([N+](=O)[O-])cc(C(C)(C)C)cc1[N+](=O)[O-] (stereo not given),inactive,
